Experimental data as given in the supplement of paper PMC10849652.
Of roughly 7,900 targets only a part is listed; those with a hit were picked by preference. About 0.6% of all pairs of compound and target were hits.

Assays:
Test in all cases: log2 fold change, soluble protein after heating vs DMSO (PISA); higher = thermal stabilisation; K562 cells, 10 uM, 30 min; active = over 0.2 and 3.5 SD of the protein, either way, in both replicates (recomputed)
erlotinib = compound: C#Cc1cccc(Nc2ncnc3cc(OCCOC)c(OCCOC)cc23)c1 [erlotinib]
Summary of the method: (§1)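 Thermal stability values are relative to control samples and come from duplicates. They are expressed as log2 fold changes. For measurement, K562 cells (2×10^6 cells/mL) received 10 μM compound for 30 min, and aliquots were heated for 3 min over 48°C-58°C, pooled, and extracted at 4°C in PBS with 0.5% NP-40. Soluble protein, the supernatant after 21,000xg for 90 min, was quantified by TMTpro 16plex LC-MS/MS with equalised channel sums.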

[1] = compound: C/C(=N\NC(=O)C1=CC(=CC=C1)S(=O)(=O)N2CCOCC2)/C3=C(C=CC(=C3)Cl)O
Summary of the method: as §1

[2] = compound: C1=CC(=C(C=C1Cl)C2=NC3=NC=CN=C3C(=N2)NC4=CC=NC=C4)F
Summary of the method: as §1

[3] = compound: C1=CC(=CC=C1C2=NC3=C(N2)C=C(C=C3)C(=O)N)OC4=CC=C(C=C4)Cl
Summary of the method: as §1

[4] = compound: C1=CC2=C(C=CC(=C2)/C=C\3/C(=O)NC(=NCC4=CC=CS4)S3)N=C1
Summary of the method: as §1

[5] = compound: C1=CC2=NC=CN=C2C=C1/C=C/3\C(=O)NC(=O)S3
Summary of the method: as §1

[6] = compound: C1=CC=C(C=C1)C2=NC(=C(N2)C3=CC=NC=C3)C4=CC(=C(C=C4)Cl)O
Summary of the method: as §1

[7] = compound: C1=CC=C2C(=C1)C3=NNC4=CC=CC(=C43)C2=O
Summary of the method: as §1

[8] = compound: C1CCN(C1)C(=O)NC2=CC=CC(=C2)NC3=NC=C(C(=N3)NCCC4=CN=CN4)Br
Summary of the method: as §1

[9] = compound: C1CN(CCC1(CC2=CC=C(C=C2)Cl)N)C3=NC=NC4=C3C=CN4
Summary of the method: as §1

Measured: log2 fold change

ATIC (UniProt P31939)
inactive: erlotinib 0.031 | [1] 0.033 | [2] 0.062 | [3] 0.006 | [4] 0.005 | [5] -0.067 | [6] 0.094 | [7] 0.016 | [8] -0.031 | [9] 0.035

B4GALT1 (UniProt P15291)
inactive: erlotinib -0.095 | [1] 0.07 | [2] -0.018 | [3] 0.047 | [4] -0.033 | [5] 0.07 | [6] -0.035 | [7] 0.024 | [8] -0.078 | [9] 0.017

ARFGAP2 (UniProt Q8N6H7)
inactive: erlotinib 0.017 | [1] 0.034 | [2] 0.019 | [3] -0.016 | [4] 0.06 | [5] 0 | [6] -0.01 | [7] -0.007 | [8] -0.053 | [9] -0.009

BTAF1 (UniProt O14981)
inactive: erlotinib 0.04 | [1] 0.078 | [2] 0.072 | [3] 0.005 | [4] 0.048 | [5] -0.006 | [6] -0.038 | [7] -0.032 | [8] 0.011 | [9] 0.05

BAD (UniProt Q92934)
Sequence of UniProt Q92934 (Q92934 whole entry, looked up): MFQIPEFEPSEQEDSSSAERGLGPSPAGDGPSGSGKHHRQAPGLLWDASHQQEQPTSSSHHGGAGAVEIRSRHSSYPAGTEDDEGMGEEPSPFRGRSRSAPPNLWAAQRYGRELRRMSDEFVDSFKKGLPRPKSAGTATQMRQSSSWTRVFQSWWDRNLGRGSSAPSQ
inactive: erlotinib 0.049 | [1] 0.079 | [2] 0.022 | [3] 0.124 | [4] 0.083 | [5] 0.023 | [6] 0.01 | [7] 0.025

ATL2 (UniProt Q8NHH9)
inactive: erlotinib -0.004 | [1] 0 | [2] 0.081 | [3] 0.004 | [4] 0.049 | [5] 0.012 | [6] 0.049 | [7] 0.014 | [8] 0.077 | [9] 0

ACBD6 (UniProt Q9BR61)
Sequence of UniProt Q9BR61 (Q9BR61 whole entry, looked up): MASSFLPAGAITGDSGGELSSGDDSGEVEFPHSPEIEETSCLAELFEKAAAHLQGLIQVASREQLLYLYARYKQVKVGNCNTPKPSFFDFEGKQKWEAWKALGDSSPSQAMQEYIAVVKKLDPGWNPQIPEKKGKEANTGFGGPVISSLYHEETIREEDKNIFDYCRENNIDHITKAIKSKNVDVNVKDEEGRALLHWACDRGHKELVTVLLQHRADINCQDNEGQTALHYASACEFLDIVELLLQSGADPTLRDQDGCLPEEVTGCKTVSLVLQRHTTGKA
inactive: erlotinib 0.056 | [1] -0.031 | [2] 0.134 | [3] 0.108 | [4] 0.007 | [5] 0.011 | [6] -0.078 | [7] 0.073 | [8] -0.186 | [9] -0.216

ARFGAP1 (UniProt Q8N6T3)
inactive: erlotinib -0.017 | [1] 0.131 | [2] 0.086 | [3] -0.072 | [4] -0.017 | [5] -0.018 | [6] -0.069 | [7] 0.035 | [8] -0.037 | [9] 0.001

ABCA3 (UniProt Q99758)
inactive: erlotinib 0.011 | [1] 0.087 | [2] 0.002 | [3] 0.057 | [4] -0.027 | [5] -0.056 | [6] 0.01 | [7] 0.031 | [8] 0.094 | [9] -0.034

ACACB (UniProt O00763)
inactive: erlotinib 0.048 | [1] -0.094 | [2] -0.212 | [3] -0.108 | [4] 0.07 | [5] -0.123 | [6] 0.132 | [7] -0.028 | [8] -0.059 | [9] -0.143

BID isoform 2 (UniProt P55957)
Sequence of UniProt P55957 (P55957 whole entry, looked up): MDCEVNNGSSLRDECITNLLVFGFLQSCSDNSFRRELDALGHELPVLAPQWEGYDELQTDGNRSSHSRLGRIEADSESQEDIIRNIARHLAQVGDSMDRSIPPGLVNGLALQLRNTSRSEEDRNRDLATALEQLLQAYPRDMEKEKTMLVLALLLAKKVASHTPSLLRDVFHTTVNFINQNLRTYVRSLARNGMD
inactive: erlotinib 0.026 | [1] 0.006 | [2] 0.014 | [3] 0.052 | [4] -0.04 | [5] 0.012 | [6] -0.03 | [7] 0.028 | [8] -0.05 | [9] 0.034

ARL1 (UniProt P40616)
Sequence of UniProt P40616 (P40616 whole entry, looked up): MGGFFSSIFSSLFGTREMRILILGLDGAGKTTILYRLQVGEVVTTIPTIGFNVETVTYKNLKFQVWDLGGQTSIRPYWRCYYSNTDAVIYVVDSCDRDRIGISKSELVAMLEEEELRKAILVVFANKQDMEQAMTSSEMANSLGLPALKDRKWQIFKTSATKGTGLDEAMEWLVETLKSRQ
inactive: erlotinib 0.049 | [1] 0.063 | [2] 0.072 | [3] -0.091 | [4] 0.027 | [5] -0.028 | [6] 0.13 | [7] 0.084 | [8] -0.076 | [9] 0.055

ADRM1 (UniProt Q16186)
inactive: erlotinib -0.069 | [1] -0.038 | [2] -0.007 | [3] 0.006 | [4] 0.034 | [5] 0.033 | [6] 0.028 | [7] 0.046 | [8] -0.017 | [9] -0.076

ATP11A (UniProt P98196)
inactive: erlotinib -0.038 | [1] 0.015 | [2] 0.004 | [3] 0.005 | [4] -0.038 | [5] 0.035 | [6] -0.048 | [7] -0.085 | [8] -0.035 | [9] 0.012

ATP6AP1 (UniProt Q15904)
Sequence of UniProt Q15904 (Q15904 whole entry, looked up): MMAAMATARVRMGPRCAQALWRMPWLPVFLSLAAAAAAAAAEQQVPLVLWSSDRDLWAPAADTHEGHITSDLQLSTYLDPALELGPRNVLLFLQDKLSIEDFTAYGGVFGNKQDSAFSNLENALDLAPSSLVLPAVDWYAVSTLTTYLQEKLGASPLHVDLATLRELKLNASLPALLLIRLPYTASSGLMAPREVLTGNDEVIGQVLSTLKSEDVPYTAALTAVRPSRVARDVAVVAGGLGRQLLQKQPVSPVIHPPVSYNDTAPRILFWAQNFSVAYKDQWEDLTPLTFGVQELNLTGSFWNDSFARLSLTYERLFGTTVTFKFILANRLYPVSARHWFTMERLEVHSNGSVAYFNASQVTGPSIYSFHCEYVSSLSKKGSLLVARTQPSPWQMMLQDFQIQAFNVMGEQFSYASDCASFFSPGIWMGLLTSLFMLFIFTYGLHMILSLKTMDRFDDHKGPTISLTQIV
inactive: erlotinib -0.009 | [1] -0.031 | [2] -0.036 | [3] 0.029 | [4] -0.08 | [5] -0.022 | [6] -0.128 | [7] -0.004 | [8] 0.01 | [9] -0.079

ALDH1B1 (UniProt P30837)
Sequence of UniProt P30837 (P30837 whole entry, looked up): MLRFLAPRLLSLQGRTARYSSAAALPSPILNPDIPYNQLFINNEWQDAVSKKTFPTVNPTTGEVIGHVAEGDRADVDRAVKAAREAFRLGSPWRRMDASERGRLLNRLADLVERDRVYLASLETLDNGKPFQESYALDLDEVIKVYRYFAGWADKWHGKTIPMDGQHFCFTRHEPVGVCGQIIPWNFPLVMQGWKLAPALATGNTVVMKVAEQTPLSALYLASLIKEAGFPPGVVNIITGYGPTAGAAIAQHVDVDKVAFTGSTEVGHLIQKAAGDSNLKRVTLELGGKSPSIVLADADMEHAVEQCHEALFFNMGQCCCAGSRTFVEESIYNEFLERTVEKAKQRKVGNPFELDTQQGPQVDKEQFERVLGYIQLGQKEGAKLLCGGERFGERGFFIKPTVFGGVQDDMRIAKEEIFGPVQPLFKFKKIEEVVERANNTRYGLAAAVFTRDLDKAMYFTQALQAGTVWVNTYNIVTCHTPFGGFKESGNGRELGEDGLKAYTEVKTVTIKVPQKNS
inactive: erlotinib 0 | [1] 0.073 | [2] 0.066 | [3] 0.081 | [4] 0.062 | [5] -0.009 | [6] 0.044 | [7] 0.065 | [8] -0.028 | [9] 0.043

AKR1C3 (UniProt P42330)
Sequence of UniProt P42330 (P42330 whole entry, looked up): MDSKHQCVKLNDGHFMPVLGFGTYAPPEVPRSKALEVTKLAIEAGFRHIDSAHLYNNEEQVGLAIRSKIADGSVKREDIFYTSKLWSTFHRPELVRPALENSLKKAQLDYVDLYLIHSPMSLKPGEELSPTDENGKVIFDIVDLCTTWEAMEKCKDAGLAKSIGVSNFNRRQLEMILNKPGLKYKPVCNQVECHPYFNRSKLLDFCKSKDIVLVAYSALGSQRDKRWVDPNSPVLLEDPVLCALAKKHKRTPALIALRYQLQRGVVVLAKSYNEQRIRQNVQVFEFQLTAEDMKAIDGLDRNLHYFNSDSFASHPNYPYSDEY
active: [6] 0.796
inactive: erlotinib 0.063 | [1] 0.067 | [2] 0.117 | [3] -0.095 | [4] 0.02 | [5] 0.067 | [7] -0.022 | [8] 0.031 | [9] 0.044

ATAD3A isoform 2 (UniProt Q9NVI7)
Sequence of UniProt Q9NVI7 (Q9NVI7 whole entry, looked up): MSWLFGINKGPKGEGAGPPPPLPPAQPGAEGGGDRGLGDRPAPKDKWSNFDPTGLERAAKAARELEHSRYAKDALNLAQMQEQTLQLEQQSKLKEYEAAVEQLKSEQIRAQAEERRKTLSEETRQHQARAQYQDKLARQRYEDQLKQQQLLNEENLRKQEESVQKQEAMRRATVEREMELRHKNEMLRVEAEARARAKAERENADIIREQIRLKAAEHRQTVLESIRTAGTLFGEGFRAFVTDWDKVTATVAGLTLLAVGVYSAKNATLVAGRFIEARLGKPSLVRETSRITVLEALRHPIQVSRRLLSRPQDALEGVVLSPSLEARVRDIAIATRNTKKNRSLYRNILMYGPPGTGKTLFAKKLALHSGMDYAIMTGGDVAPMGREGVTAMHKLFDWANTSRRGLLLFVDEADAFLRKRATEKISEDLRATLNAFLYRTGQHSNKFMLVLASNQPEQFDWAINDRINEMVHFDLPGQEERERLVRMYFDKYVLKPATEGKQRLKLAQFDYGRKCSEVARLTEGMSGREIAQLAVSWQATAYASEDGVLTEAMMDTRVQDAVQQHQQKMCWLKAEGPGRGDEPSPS
inactive: erlotinib -0.036 | [1] 0.02 | [2] -0.045 | [3] 0.006 | [4] -0.038 | [5] -0.013 | [6] -0.04 | [7] 0.017 | [8] 0.037 | [9] -0.101

ARL6IP4 (UniProt Q66PJ3)
inactive: erlotinib 0.041 | [1] 0.06 | [2] -0.085 | [3] -0.01 | [4] -0.08 | [5] 0 | [6] -0.12 | [7] 0.117 | [8] 0.003 | [9] 0.039

ALDH9A1 (UniProt P49189)
inactive: erlotinib 0.131 | [1] 0.021 | [2] 0.035 | [3] -0.077 | [4] -0.023 | [5] 0.013 | [6] -0.103 | [7] 0.043 | [8] 0.035 | [9] 0.045

AP2A1 (UniProt O95782)
Sequence of UniProt O95782 (O95782 whole entry, looked up): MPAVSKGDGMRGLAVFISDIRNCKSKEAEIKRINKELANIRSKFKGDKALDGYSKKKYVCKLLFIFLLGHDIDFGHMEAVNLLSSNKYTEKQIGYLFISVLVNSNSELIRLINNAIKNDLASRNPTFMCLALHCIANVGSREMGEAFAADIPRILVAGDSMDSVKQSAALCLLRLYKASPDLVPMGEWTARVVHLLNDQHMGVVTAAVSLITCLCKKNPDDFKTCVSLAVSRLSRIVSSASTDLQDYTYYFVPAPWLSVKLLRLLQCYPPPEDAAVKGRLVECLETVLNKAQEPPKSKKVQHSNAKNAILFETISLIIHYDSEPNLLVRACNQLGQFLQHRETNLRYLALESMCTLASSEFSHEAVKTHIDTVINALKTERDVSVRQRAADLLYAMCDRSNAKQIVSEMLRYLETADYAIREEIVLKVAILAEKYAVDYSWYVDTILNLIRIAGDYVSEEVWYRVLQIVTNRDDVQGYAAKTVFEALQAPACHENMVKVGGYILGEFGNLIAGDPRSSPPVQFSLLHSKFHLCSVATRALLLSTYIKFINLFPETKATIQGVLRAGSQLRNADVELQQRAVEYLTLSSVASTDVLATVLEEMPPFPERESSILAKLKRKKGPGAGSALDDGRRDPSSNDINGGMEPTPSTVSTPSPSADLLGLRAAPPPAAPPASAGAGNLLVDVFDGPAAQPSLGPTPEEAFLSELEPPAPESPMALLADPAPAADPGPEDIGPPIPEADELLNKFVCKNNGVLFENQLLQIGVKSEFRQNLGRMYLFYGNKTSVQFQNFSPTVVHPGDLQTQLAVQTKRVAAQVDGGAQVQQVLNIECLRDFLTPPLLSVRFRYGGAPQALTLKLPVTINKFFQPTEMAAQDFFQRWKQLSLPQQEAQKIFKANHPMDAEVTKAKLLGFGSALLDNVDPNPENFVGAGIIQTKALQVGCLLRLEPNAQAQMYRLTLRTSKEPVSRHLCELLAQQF
inactive: erlotinib -0.019 | [1] 0.012 | [2] -0.035 | [3] 0.003 | [4] -0.041 | [5] 0.003 | [6] 0.057 | [9] -0.038
active: [7] -0.381 | [8] -0.527

ABHD11 (UniProt Q8NFV4)
Sequence of UniProt Q8NFV4 (Q8NFV4 whole entry, looked up): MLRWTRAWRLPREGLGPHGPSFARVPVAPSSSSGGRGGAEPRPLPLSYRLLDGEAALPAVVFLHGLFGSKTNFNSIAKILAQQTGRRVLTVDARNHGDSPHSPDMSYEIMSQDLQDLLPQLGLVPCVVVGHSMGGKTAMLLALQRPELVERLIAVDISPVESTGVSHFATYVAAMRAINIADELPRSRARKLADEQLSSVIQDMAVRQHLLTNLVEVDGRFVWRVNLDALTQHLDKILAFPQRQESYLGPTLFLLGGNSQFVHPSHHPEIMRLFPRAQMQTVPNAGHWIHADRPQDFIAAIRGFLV
inactive: erlotinib 0.03 | [1] -0.041 | [2] 0.078 | [3] -0.033 | [4] 0.113 | [5] -0.067 | [6] 0.045 | [7] 0.043 | [8] -0.079 | [9] 0.01

ATP5ME (UniProt P56385)
inactive: erlotinib 0.013 | [1] 0.037 | [2] 0.136 | [3] -0.007 | [4] 0.085 | [5] 0.051 | [6] 0.023 | [7] 0.002 | [8] -0.051 | [9] 0.013

AGO1 (UniProt Q9UL18)
inactive: erlotinib 0.031 | [1] -0.061 | [2] 0.05 | [3] -0.091 | [4] 0.032 | [5] 0.005 | [6] 0.01 | [7] -0.08 | [8] -0.008 | [9] 0.046

APOB (UniProt P04114)
inactive: erlotinib 0.062 | [1] 0.008 | [2] 0.042 | [3] -0.024 | [4] -0.018 | [5] 0.05 | [6] 0.046 | [7] -0.011 | [8] 0.018 | [9] -0.174

AIFM2 (UniProt Q9BRQ8)
inactive: erlotinib -0.038 | [1] 0.045 | [2] -0.001 | [3] 0.064 | [4] -0.025 | [5] -0.032 | [6] 0.041 | [7] 0.172 | [8] -0.045 | [9] 0.064

ACP1 isoform 2 (UniProt P24666)
Sequence of UniProt P24666 (P24666 whole entry, looked up): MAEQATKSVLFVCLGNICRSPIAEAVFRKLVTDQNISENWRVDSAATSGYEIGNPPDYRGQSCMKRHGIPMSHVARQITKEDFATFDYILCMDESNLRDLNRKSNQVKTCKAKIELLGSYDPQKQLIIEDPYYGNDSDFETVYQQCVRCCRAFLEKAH
inactive: erlotinib 0.072 | [1] 0.011 | [2] 0.038 | [3] 0.024 | [4] 0.029 | [5] -0.008 | [6] -0.018 | [7] 0 | [8] 0.004 | [9] -0.039

BUB1B isoform 3 (UniProt O60566)
inactive: erlotinib 0.019 | [1] 0.054 | [2] -0.049 | [3] -0.031 | [4] 0.157 | [5] 0.052 | [6] 0.037 | [7] -0.038 | [8] -0.031 | [9] -0.095

BAP1 (UniProt Q92560)
Sequence of UniProt Q92560 (Q92560 whole entry, looked up): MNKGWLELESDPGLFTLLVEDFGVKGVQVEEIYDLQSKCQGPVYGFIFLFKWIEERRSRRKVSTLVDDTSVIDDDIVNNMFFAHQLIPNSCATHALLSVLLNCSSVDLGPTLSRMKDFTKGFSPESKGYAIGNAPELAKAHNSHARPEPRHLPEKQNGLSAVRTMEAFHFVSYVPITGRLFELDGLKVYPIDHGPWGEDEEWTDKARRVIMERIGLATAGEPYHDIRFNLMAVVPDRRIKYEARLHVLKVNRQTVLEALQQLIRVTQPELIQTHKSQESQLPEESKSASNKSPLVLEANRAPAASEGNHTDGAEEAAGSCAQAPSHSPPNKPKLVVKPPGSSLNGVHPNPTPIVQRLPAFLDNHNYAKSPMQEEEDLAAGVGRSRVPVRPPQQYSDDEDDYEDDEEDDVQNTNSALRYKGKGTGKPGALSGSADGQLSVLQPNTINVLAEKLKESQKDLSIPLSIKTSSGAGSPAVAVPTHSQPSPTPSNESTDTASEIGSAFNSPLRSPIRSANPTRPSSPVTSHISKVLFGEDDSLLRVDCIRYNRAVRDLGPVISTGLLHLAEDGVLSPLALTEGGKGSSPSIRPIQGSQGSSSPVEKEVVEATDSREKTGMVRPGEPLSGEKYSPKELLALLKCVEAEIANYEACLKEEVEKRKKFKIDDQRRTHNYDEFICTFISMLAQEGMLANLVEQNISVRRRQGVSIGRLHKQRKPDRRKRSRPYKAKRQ
inactive: erlotinib 0.182 | [1] -0.013 | [2] -0.142 | [3] -0.048 | [4] -0.128 | [5] 0.06 | [6] -0.104 | [7] -0.05 | [8] -0.078 | [9] -0.088

ATP6V0A2 (UniProt Q9Y487)
inactive: erlotinib -0.009 | [1] 0 | [2] -0.045 | [3] 0.031 | [4] -0.025 | [5] 0.031 | [6] 0.024 | [7] 0.041 | [8] -0.016 | [9] 0.002
